Laboratory results: PubChem BioAssay (Tox21)
Inconclusive results are not listed. Activity calls are given as the source filed them. Unless noted, the call rests on the fitted dose curve.

Legend:
[1] = qHTS assay to identify small molecule agonists of the sonic hedgehog signaling (Shh) pathway (AID 1259368);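 further: NIH/3T3-derived 3T3Gli1-Luc cells carrying a stable Gli1-driven firefly luciferase reporter; series mostly up to about 92 µM; nearly all actives have a fitted effect of over 15% in size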
Method in brief: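 Luminescence was read after 30 min at room temperature with luciferase reagent. Before that, 3T3Gli1-Luc cells (NIH/3T3 clone, stable Gli1-Luc reporter; 2,000/well) were exposed to compounds for 24 hr at 37C, 5% CO2, compounds being added 4 hr post-plating.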

[2] = qHTS assay to identify small molecule antagonists of the sonic hedgehog signaling (Shh) pathway (AID 1259369); further: nearly all actives have a fitted effect of over 45% in size
Method in brief: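 Antagonist mode: compound added to 3T3 Gli1-Luc cells followed by conditioned-medium stimulation, 24 h at 37 C, 5% CO2. Inhibition taken as loss of Gli1-driven luciferase luminescence.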

[3] = qHTS assay to identify small molecule agonists of the androgen receptor (AR) signaling pathway in the presence of an antagonist - cell viability counter screen (AID 1259379; active means well fitted curve in the direction sought with a large enough effect in the repeat runs; an effect the other way counts as inactive or inconclusive;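 further: MDA-kb2 human breast cancer cells carrying an MMTV luciferase reporter; series mostly up to about 92 µM; nearly all actives have a fitted effect of over 25% in size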)
Method in brief: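 Cytotoxicity counter-screen run in the same wells as the nilutamide-challenged (3.0 µM final) AR agonist assay in MDA-kb2 cells. Compounds tested at 15 concentrations for 16 h, 37 °C without CO2; CellTiter-Fluor fluorescence read.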

[4] = target: Androgen receptor (Homo sapiens) (UniProt P10275); assay: qHTS assay to identify small molecule agonists of the androgen receptor (AR) signaling pathway in the presence of an antagonist (AID 1259381); further: nearly all actives have a fitted effect of over 15% in size
Method in brief: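 Agonist-mode confirmation run against 3.0 uM final nilutamide: compounds titrated at 15 concentrations onto MDA-kb2 MMTV-luciferase reporter cells. Luminescence measured with ONE-Glo following 16 hr incubation, 37C, 0% CO2.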

[5] = qHTS assay to identify small molecule agonists or antagonists of the thyroid stimulating hormone receptor (TSHR) signaling pathway - wild type cell line counter screen (AID 1259384)
Method in brief: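 Wild-type Hek293 cells, 800/well, 18 h at 37C, then compound with Ro20-1724 for 30 min RT. cAMP by HTRF (cAMP-d2/anti-cAMP cryptate), 1 h RT, fluorescence read. 15 concentrations, triplicates.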

[6] = qHTS assay to identify small molecule antagonists of the estrogen receptor beta (ER-beta) signaling pathway - cell viability counter screen (AID 1259382; active means well fitted curve in the direction sought with a large enough effect in the repeat runs; an effect the other way counts as inactive or inconclusive; further: series mostly up to about 92 µM; nearly all actives have a fitted effect of over 55% in size)
Method in brief: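 Cytotoxicity was measured in the same wells by CellTiter-Glo luminescence after 30 min at room temperature. Cells were ER-beta-bla HEK293T in charcoal-stripped serum, given compound together with 1 nM E2 and incubated 16 h at 37C.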

[7] = qHTS assay to identify small molecule agonists of the estrogen receptor beta (ER-beta) signaling pathway - cell viability counter screen (AID 1259380; active means well fitted curve in the direction sought with a large enough effect in the repeat runs; an effect the other way counts as inactive or inconclusive; further: nearly all actives have a fitted effect of over 30% in size)
Method in brief: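 Cell viability counter screen: CellTiter-Glo luminescence (30 min, room temperature) measured in the same wells as the beta-lactamase readout, after 16 hr compound exposure at 37C of ER-beta-bla HEK293T cells in 2% charcoal-stripped FBS medium.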

[8] = target: Estrogen receptor (Homo sapiens) (UniProt P03372); assay: qHTS assay to identify small molecule agonists of the estrogen receptor alpha (ER-alpha) signaling pathway in the presence of an antagonist (AID 1259383); further: top concentration of the series differs between compounds; nearly all actives have a fitted effect of over 15% in size
Method in brief: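 Agonist-mode confirmation run in the presence of 10.0nM (final) ICI-182,780 antagonist. The reporter was ERE-driven luciferase in VM7Luc4E2 cells, grown in charcoal-stripped serum. Cells were exposed to 15-concentration compound series for 22hr, then ONE-Glo luminescence was read.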

[9] = target: Estrogen receptor beta (Homo sapiens) (UniProt Q92731); assay: qHTS assay to identify small molecule agonists of the estrogen receptor beta (ER-beta) signaling pathway (AID 1259377; active means well fitted activation curve with a large enough effect in the signal ratio in the repeat runs, not every such curve was filed as active; the % refers to the signal ratio)
Method in brief: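 ER-beta-UAS-bla HEK293T cells in medium with 2% charcoal-stripped FBS were exposed to compounds for 16 h at 37C. Beta-lactamase reporter activity was read as fluorescence after 2 h with LiveBLAzer B/G FRET substrate at room temperature.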

[10] = target: Estrogen receptor beta (Homo sapiens) (UniProt Q92731); assay: qHTS assay to identify small molecule antagonists of the estrogen receptor beta (ER-beta) signaling pathway (AID 1259378; active means well fitted inhibition curve with a large enough effect in the signal ratio in the repeat runs, not every such curve was filed as active; the % refers to the signal ratio)
Method in brief: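 ER-beta-UAS-bla HEK293T cells in 2% charcoal-stripped FBS medium treated with compound plus 1nM final 17-beta-estradiol for 16 hr at 37C. Beta-lactamase reporter read by FRET substrate fluorescence after 2 hours at room temperature.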

Measured: Potency

Sequence of Estrogen receptor (Homo sapiens) (P03372 whole entry, looked up): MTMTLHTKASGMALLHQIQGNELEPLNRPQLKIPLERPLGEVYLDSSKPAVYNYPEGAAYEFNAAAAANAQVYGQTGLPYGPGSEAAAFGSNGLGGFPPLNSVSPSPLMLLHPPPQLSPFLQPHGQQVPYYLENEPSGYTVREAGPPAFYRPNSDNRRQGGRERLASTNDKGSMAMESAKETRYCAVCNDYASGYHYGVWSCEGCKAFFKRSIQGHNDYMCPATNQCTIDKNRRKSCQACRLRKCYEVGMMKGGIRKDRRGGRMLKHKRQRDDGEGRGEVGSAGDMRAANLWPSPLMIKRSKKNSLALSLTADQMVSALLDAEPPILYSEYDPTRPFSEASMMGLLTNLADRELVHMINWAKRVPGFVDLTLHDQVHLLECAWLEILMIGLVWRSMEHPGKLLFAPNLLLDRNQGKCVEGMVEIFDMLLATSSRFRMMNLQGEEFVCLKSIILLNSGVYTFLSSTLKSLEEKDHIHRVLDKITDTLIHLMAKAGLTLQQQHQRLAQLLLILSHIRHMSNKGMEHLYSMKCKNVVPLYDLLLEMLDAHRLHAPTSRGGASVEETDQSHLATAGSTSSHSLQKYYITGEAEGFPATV
Sequence of Androgen receptor (Homo sapiens) (P10275 whole entry, looked up): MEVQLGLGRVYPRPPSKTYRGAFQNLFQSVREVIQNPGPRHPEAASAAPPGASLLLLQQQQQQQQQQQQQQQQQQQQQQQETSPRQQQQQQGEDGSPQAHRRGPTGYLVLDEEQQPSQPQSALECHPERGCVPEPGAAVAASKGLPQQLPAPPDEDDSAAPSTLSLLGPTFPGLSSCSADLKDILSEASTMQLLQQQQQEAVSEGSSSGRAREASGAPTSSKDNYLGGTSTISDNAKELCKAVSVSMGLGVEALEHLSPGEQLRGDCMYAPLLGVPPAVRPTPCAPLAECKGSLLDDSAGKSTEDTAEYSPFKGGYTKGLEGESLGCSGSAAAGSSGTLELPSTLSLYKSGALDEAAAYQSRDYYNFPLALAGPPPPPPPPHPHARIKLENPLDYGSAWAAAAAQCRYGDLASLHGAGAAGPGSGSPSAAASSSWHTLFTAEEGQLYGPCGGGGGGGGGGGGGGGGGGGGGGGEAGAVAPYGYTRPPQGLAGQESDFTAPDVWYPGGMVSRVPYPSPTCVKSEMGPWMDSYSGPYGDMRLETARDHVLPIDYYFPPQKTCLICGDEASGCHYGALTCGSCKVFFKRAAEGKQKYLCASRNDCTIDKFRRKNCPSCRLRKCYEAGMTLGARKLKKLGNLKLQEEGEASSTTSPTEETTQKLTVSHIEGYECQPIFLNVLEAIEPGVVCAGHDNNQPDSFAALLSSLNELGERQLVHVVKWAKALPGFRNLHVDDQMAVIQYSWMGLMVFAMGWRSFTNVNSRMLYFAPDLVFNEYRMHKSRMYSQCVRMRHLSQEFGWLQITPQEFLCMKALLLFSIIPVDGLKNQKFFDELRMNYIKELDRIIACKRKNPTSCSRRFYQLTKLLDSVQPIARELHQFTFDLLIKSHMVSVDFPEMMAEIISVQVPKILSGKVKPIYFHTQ
Sequence of Estrogen receptor beta (Homo sapiens) (Q92731 whole entry, looked up): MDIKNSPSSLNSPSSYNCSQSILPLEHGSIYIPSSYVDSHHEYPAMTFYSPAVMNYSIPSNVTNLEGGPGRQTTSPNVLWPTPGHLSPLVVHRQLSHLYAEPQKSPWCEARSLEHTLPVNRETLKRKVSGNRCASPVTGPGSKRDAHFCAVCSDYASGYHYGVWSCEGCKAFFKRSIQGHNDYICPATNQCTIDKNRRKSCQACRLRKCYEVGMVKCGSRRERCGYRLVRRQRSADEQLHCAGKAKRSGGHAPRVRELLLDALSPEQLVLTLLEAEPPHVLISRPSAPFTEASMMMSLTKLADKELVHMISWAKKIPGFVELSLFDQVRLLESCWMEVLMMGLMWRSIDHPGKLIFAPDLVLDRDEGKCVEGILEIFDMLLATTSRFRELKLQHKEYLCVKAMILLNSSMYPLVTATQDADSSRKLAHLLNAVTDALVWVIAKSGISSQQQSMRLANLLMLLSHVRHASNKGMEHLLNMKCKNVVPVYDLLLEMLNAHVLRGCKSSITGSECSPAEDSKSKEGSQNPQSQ

CC1(CO)CN(c2ccccc2)NC1=O (stereo not given)
inactive: [1] | [2] | [3] | [4] | [5]

FC(F)(F)c1ccccc1-n1ccnc1
inactive: [1] | [2] | [3] | [6]

COc1ccc(Br)c(C)c1
inactive: [1] | [2] | [3] | [7] | [6] | [5]

Nc1cccc(O)c1
not listed: [4] | [9] | [10]
inactive: all other assays above

CCc1ccc(C=O)cc1
inactive: [1] | [2] | [3] | [7] | [6] | [5]

Oc1ccccc1-c1nnco1
not listed: [7] | [9] | [10]
inactive: all other assays above

CC(=O)c1sc(C)nc1C
inactive: [1] | [2] | [3] | [7] | [6] | [5]

CCOC(=O)/C=C/c1ccccc1
inactive: [1] | [2] | [3] | [7] | [6] | [5]

COc1cc(N)ccc1C
inactive: [1] | [2] | [3] | [7] | [6] | [5]

Cc1ccc2ccc(Cl)cc2n1
not listed: [7] | [9] | [10]
inactive: all other assays above

O=C(OCC1(COC(=O)c2cccnc2)CCCC(COC(=O)c2cccnc2)(COC(=O)c2cccnc2)C1O)c1cccnc1
inactive: [1] | [2] | [3] | [7] | [6] | [5]

CCCOC(OCCC)OCCC
inactive: [1] | [2] | [3] | [6]

CN=C(NC#N)Nc1ccc(C2=NNC(=O)CC2C)cc1 (stereo not given)
inactive: [1] | [2] | [3] | [7] | [6] | [5]

C[Si](C)(C)C
inactive: [1] | [2] | [3] | [7] | [6] | [5]

C=Cc1ccccn1
inactive: [1] | [2] | [3] | [7] | [6] | [5]

CCOc1cc(NC(C)=O)ccc1C(=O)OC
inactive: [1] | [2] | [3] | [7] | [6] | [5]

CC(C)CC(C)CC(C)CC(C)COC(=O)c1ccccc1C(=O)OCC(C)CC(C)CC(C)CC(C)C (stereo not given)
inactive: [1] | [3] | [6] | [5]

CN(C)CCOCCO
inactive: [1] | [2] | [3] | [6] | [8]

O=C1O[C@@H]2[C@@H](O)[C@H](O)O[C@@H]2[C@H]1O
not listed: [2] | [4] | [7]
inactive: all other assays above

CCO[Si](CCCS)(OCC)OCC
inactive: [1] | [9] | [3] | [7] | [6] | [5]

CC(C)(C)OC(=O)c1ccc(O)cc1
inactive: [1] | [3] | [7] | [4] | [6] | [5]

CC(=O)Nc1cccc(C)c1
inactive: [1] | [2] | [3] | [6] | [8] | [5]

BrCCCCCBr
not listed: [2] | [4] | [10]
inactive: all other assays above

CCCCNc1ccc(C(=O)OCCN(C)C)cc1
inactive: [1] | [2] | [3] | [6] | [5]

O=C(OCC(O)CO)c1ccccc1Nc1ccnc2c(C(F)(F)F)cccc12 (stereo not given)
inactive: [1] | [3] | [4] | [6]

O=C1c2ccccc2C(=O)C1c1ccccc1
inactive: [1] | [2] | [3] | [6] | [8] | [5]
